PubChem BioAssay AID1159580 (chemical genetic matrix, 2015)
“And” between values parts separate entries of the source, which are not always exact repeats. Equal values may be shown once. Among all 5,500 compounds or so, about 2,000 (36%) were called active. About 18% were inconclusive and are not listed. Rule as the data show it: active = normalized growth mostly below about 0.91 (no sharp cut-off); inconclusive = no clear call, values can overlap the other calls; inactive = mostly above about 0.92. The list shows a part of the results.

Test: chemical genetic growth profiling, strain panel (AID 1159580);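 also: tested at 20 µM; growth read once vehicle control cultures reached saturation at 30 °C; 1 = growth at the plate median or of vehicle wells; lower values mean less growth of the strain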
Details: S. cerevisiae deletion strains, growth OD

Measured: normalized growth

CC1(C)CC[C@]2(C(=O)O)CC[C@]3(C)C(=CCC4[C@@]5(C)CC[C@H](O)[C@@](C)(CO)C5CC[C@]43C)C2C1 (stereo partly drawn)
active: locus YGL086W, strain mad1, stronger effect = lower value 1.24 [resistant] | locus YKL085W, strain MDH1 (second series), stronger effect = lower value 1.16 [resistant] | locus YKL085W, strain MDH1, stronger effect = lower value 1.16 [resistant] | locus YLL041C, strain sdh2, stronger effect = lower value 1.12 [resistant]
inactive: locus YAL021C, strain ccr4, stronger effect = lower value 1 | locus YAL026C, strain drs2, stronger effect = lower value 1.02 | locus YAL030W, strain snc1, stronger effect = lower value 1.02 | locus YBL061C, strain skt5, stronger effect = lower value 1.01 | locus YBR009C, strain hhf1, stronger effect = lower value 1.02 | locus YBR021W, strain FUR4, stronger effect = lower value 1.11 | locus YBR023C, strain chs3, stronger effect = lower value 1.02 | locus YBR171W, strain sec66, stronger effect = lower value 1.04 | locus YBR229C, strain ROT2, stronger effect = lower value 1.02 | locus YBR231C, strain swc5, stronger effect = lower value 1.02 | locus YBR279W, strain paf1, stronger effect = lower value 1.02 | locus YCL011C, strain gbp2, stronger effect = lower value 1.03 | locus YCL016C, strain dcc1, stronger effect = lower value 1.03 | locus YCL029C, strain bik1, stronger effect = lower value 0.977 | locus YCL061C, strain MRC1, stronger effect = lower value 1.02 | locus YCL069W, strain vba3, stronger effect = lower value 1.03 | locus YCR088W, strain abp1, stronger effect = lower value 1.02 | locus YDL005C, strain med2, stronger effect = lower value 1.04 | locus YDL035C, strain GPR1, stronger effect = lower value 1.04 | locus YDL040C, strain nat1, stronger effect = lower value 1.05 | locus YDL074C, strain BRE1, stronger effect = lower value 0.981 | locus YDL101C, strain DUN1, stronger effect = lower value 1.02 | locus YDL134C, strain PPH21, stronger effect = lower value 1.1 | locus YDL185W, strain tfp1, stronger effect = lower value 0.946 | locus YDL192W, strain arf1, stronger effect = lower value 0.99 | locus YDR001C, strain nth1, stronger effect = lower value 1.02 | locus YDR069C, strain doa4, stronger effect = lower value 1.03 | locus YDR101C, strain arx1, stronger effect = lower value 1.01 | locus YDR137W, strain rgp1, stronger effect = lower value 1.04 | locus YDR159W, strain sac3, stronger effect = lower value 1.04 | locus YDR162C, strain NBP2, stronger effect = lower value 1.07 | locus YDR195W, strain ref2 1.08 | locus YDR297W, strain sur2, stronger effect = lower value 1.03 | locus YDR318W, strain mcm21, stronger effect = lower value 0.999 | locus YDR334W, strain swr1, stronger effect = lower value 1.03 | locus YDR335W, strain msn5, stronger effect = lower value 1.02 | locus YDR388W, stronger effect = lower value 0.994 | locus YDR392W, strain spt3, stronger effect = lower value 1.01 | locus YDR502C, strain sam2, stronger effect = lower value 0.999 | locus YEL003W, strain gim4, stronger effect = lower value 1.02 | locus YEL037C, strain rad23, stronger effect = lower value 1.02 | locus YEL061C, strain CIN8 (second series), stronger effect = lower value 1.02 | locus YEL061C, strain CIN8, stronger effect = lower value 1 | locus YER015W, strain faa2, stronger effect = lower value 1.02 | locus YER016W, strain bim1, stronger effect = lower value 1.03 | locus YER110C, stronger effect = lower value 0.987 | locus YER111C, strain swi4, stronger effect = lower value 1.02 | locus YER155C, strain BEM2 (second series), stronger effect = lower value 1.03 | locus YER155C, strain BEM2, stronger effect = lower value 1.01 | locus YER167W, strain BCK2, stronger effect = lower value 1.02 | locus YFR010W, strain ubp6, stronger effect = lower value 1.02 | locus YGL078C, strain dbp3, stronger effect = lower value 0.994 | locus YGL167C, strain pmr1, stronger effect = lower value 1.03 | locus YGL173C, strain kem1, stronger effect = lower value 1.03 | locus YGL227W, strain vid30, stronger effect = lower value 1.03 | locus YGL240W, strain doc1, stronger effect = lower value 1.01 | locus YGL248W, strain PDE1, stronger effect = lower value 1.03 | locus YGL253W, strain hxk2, stronger effect = lower value 1.02 | locus YGR078C, strain PAC10, stronger effect = lower value 1.03 | locus YGR135W, strain pre9, stronger effect = lower value 1.01 | locus YGR229C, strain SMI1, stronger effect = lower value 1.02 | locus YGR252W, strain gcn5, stronger effect = lower value 1.02 | locus YHR013C, strain ard1, stronger effect = lower value 1.06 | locus YHR027C, strain rpn1, stronger effect = lower value 1.02 | locus YHR030C, strain SLT2, stronger effect = lower value 0.989 and 1.03 | locus YHR079C, strain IRE1 (second series), stronger effect = lower value 0.999 | locus YHR079C, strain IRE1, stronger effect = lower value 1.02 | locus YHR094C, strain hxt1, stronger effect = lower value 1 | locus YHR129C, strain ARP1, stronger effect = lower value 1 | locus YHR142W, strain chs7, stronger effect = lower value 1.03 | locus YHR200W, strain rpn10, stronger effect = lower value 1.01 | locus YIL066C, strain RNR3, stronger effect = lower value 1.03 | locus YIL073C, strain SPO22, stronger effect = lower value 1 | locus YIL125W, strain kgd1, stronger effect = lower value 0.99 | locus YIR030C, strain dcg1, stronger effect = lower value 1.04 | locus YJL092W, strain hpr5, stronger effect = lower value 1.03 | locus YJL095W, strain BCK1 (second series), stronger effect = lower value 1.02 | locus YJL095W, strain BCK1, stronger effect = lower value 1.04 and 0.98 | locus YJL115W, strain asf1, stronger effect = lower value 1.03 | locus YJL129C, strain trk1, stronger effect = lower value 1.02 | locus YJL134W, strain LCB3, stronger effect = lower value 0.995 | locus YJL154C, strain vps35, stronger effect = lower value 1.02 | locus YJL164C, strain tpk1, stronger effect = lower value 1.05 | locus YJL166W, strain qcr8, stronger effect = lower value 1.02 | locus YJL168C, strain set2, stronger effect = lower value 0.998 | locus YJL187C, strain SWE1 (second series), stronger effect = lower value 1.02 | locus YJL187C, strain SWE1, stronger effect = lower value 1.04 | locus YJR043C, strain POL32, stronger effect = lower value 1.03 | locus YJR066W, strain TOR1, stronger effect = lower value 0.977 | locus YKL160W, strain elf1, stronger effect = lower value 1.02 | locus YKL190W, strain CNB1, stronger effect = lower value 1.02 | locus YKR001C, strain vps1, stronger effect = lower value 0.996 | locus YKR026C, strain gcn3, stronger effect = lower value 1.03 | locus YKR091W, strain srl3, stronger effect = lower value 1.03 | locus YLL001W, strain dnm1, stronger effect = lower value 1.02 | locus YLL026W, stronger effect = lower value 1.02 | locus YLR027C, strain aat2, stronger effect = lower value 1.02 | locus YLR039C, strain RIC1, stronger effect = lower value 1.04 | locus YLR058C, strain SHM2, stronger effect = lower value 1.01 | locus YLR102C, strain apc9, stronger effect = lower value 0.991 | locus YLR113W, strain HOG1, stronger effect = lower value 0.929 | locus YLR221C, strain rsa3, stronger effect = lower value 1.02 | locus YLR258W, strain gsy2, stronger effect = lower value 1.02 | locus YLR262C, strain YPT6 (second series), stronger effect = lower value 1.03 | locus YLR262C, strain YPT6, stronger effect = lower value 1.09 | locus YLR268W, strain sec22, stronger effect = lower value 1.01 | locus YLR320W, strain mms22, stronger effect = lower value 1.03 | locus YLR330W, strain CHS5, stronger effect = lower value 0.994 | locus YLR342W, strain FKS1 (second series), stronger effect = lower value 1.05 | locus YLR342W, strain FKS1, stronger effect = lower value 1.03 | locus YLR357W, strain rsc2, stronger effect = lower value 1.01 | locus YLR370C, strain arc18, stronger effect = lower value 1.02 | locus YLR371W, strain rom2, stronger effect = lower value 0.958 | locus YLR384C, strain iki3, stronger effect = lower value 1.01 | locus YLR418C, strain cdc73, stronger effect = lower value 1.02 | locus YML016C, strain PPZ1, stronger effect = lower value 1.01 | locus YML032C, strain rad52, stronger effect = lower value 0.998 | locus YML120C, strain ndi1, stronger effect = lower value 1.02 | locus YML124C, strain tub3, stronger effect = lower value 0.996 | locus YMR058W, strain fet3, stronger effect = lower value 1.03 | locus YMR078C, strain ctf18, stronger effect = lower value 0.991 | locus YMR125W, strain sto1, stronger effect = lower value 1.03 | locus YMR129W, stronger effect = lower value 1.02 | locus YMR205C, strain PFK2, stronger effect = lower value 1.03 | locus YMR223W, strain ubp8, stronger effect = lower value 1 | locus YMR231W, strain pep5, stronger effect = lower value 1.01 | locus YMR307W, strain GAS1, stronger effect = lower value 0.931 | locus YNL067W, strain RPL9B, stronger effect = lower value 1.04 | locus YNL071W, strain lat1, stronger effect = lower value 1.02 | locus YNL128W, strain TEP1, stronger effect = lower value 0.996 | locus YNL183C, strain NPR1, stronger effect = lower value 0.878 | locus YNL209W, strain ssb2, stronger effect = lower value 1.01 | locus YNL233W, strain BNI4, stronger effect = lower value 1.03 | locus YNL248C, strain rpa49, stronger effect = lower value 1.02 | locus YNL250W, strain rad50, stronger effect = lower value 0.991 | locus YNL271C, strain bni1, stronger effect = lower value 0.983 | locus YNL298W, strain CLA4, stronger effect = lower value 0.992 | locus YNL307C, strain MCK1, stronger effect = lower value 1.01 | locus YNL322C, strain KRE1 (second series), stronger effect = lower value 1.02 | locus YNR049C, strain mso1, stronger effect = lower value 1.02 | locus YNR052C, strain pop2, stronger effect = lower value 0.997 | locus YOL012C, strain htz1 0.926 | locus YOL147C, strain pex11, stronger effect = lower value 1 | locus YOR001W, strain rrp6, stronger effect = lower value 1.01 | locus YOR061W, strain CKA2, stronger effect = lower value 0.998 | locus YOR069W, strain VPS5, stronger effect = lower value 1.01 | locus YOR070C, strain gyp1, stronger effect = lower value 1 | locus YOR080W, strain dia2, stronger effect = lower value 1.03 | locus YOR083W, strain WHI5, stronger effect = lower value 1.02 | locus YOR106W, strain vam3, stronger effect = lower value 1.04 | locus YOR136W, strain idh2, stronger effect = lower value 0.999 | locus YOR144C, strain elg1, stronger effect = lower value 1 | locus YOR184W, strain ser1, stronger effect = lower value 1.01 | locus YOR231W, strain MKK1, stronger effect = lower value 1.02 | locus YOR265W, strain rbl2, stronger effect = lower value 1.01 | locus YOR270C, strain vph1, stronger effect = lower value 1.05 | locus YOR290C, strain snf2, stronger effect = lower value 1.03 | locus YOR316C, strain cot1, stronger effect = lower value 0.989 | locus YPL051W, strain arl3, stronger effect = lower value 1.01 | locus YPL078C, strain atp4, stronger effect = lower value 1.02 | locus YPL106C, strain sse1, stronger effect = lower value 1.04 | locus YPL240C, strain hsp82, stronger effect = lower value 1.02 | locus YPL241C, strain CIN2, stronger effect = lower value 0.999 | locus YPL256C, strain CLN2, stronger effect = lower value 1.01 | locus YPR119W, strain clb2, stronger effect = lower value 0.999 | locus YPR141C, strain kar3, stronger effect = lower value 0.986 | locus YPR163C, strain tif3, stronger effect = lower value 1 | locus YPR167C, strain met16, stronger effect = lower value 0.996 | strain wtn01, stronger effect = lower value 0.997
